In publication PMC4336329 (PLoS ONE, 2015):
Hit rate of the full screen: of about 310,000 compounds, about 14,000 (4.5%) showed an effect of 50% or more. Effects have a minus sign here. Shown is part of a subset that was picked to be rich in strong results.

Biological target: human ether-à-go-go-related gene (hERG) potassium channel (human, UniProt Q12809)
Assay: primary screen, population patch clamp on CHO cells stably expressing hERG; higher = less effect of the substance
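Further: peak tail current of the secondary pulse compared with the same well before compound.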

Sequence of human ether-à-go-go-related gene (hERG) potassium channel (Q12809 whole entry, looked up): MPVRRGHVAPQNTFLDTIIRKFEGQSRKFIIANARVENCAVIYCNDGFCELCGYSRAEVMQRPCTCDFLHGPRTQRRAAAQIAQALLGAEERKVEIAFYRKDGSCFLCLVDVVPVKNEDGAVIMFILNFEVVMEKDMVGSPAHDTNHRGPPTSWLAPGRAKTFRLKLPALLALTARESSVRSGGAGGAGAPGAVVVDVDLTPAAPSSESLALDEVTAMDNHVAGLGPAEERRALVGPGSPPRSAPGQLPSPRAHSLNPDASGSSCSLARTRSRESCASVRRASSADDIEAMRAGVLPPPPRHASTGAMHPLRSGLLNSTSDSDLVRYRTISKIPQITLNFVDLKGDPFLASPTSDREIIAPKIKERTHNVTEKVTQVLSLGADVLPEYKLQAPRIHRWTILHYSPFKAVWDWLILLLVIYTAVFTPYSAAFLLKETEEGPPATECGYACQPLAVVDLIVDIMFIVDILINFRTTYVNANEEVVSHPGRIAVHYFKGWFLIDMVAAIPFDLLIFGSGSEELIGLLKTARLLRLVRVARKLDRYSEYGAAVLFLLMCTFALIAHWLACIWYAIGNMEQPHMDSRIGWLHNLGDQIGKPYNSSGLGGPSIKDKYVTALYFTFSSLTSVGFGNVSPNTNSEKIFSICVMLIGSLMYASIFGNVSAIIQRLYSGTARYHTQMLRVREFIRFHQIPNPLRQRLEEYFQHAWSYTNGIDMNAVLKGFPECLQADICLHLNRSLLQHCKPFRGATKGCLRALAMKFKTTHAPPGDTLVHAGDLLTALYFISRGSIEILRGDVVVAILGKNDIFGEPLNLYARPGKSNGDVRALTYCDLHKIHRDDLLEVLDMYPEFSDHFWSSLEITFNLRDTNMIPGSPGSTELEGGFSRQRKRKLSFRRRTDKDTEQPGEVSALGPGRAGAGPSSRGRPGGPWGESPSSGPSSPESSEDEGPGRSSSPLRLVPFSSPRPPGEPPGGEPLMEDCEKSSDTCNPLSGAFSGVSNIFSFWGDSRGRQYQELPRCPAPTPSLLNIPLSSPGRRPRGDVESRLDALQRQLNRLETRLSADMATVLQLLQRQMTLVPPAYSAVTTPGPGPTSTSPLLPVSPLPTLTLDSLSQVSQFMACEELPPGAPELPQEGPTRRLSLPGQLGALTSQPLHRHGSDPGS

Compound	hERG current change (%, negative = inhibition) at 10uM [%]
CN1CCN(C(=O)c2ccccc2NC(=O)c2ccc(C(C)(C)C)cc2)CC1	-9.21
COc1cccc(C(=O)NCc2ccc3c(c2)cc(C)n3C)c1	17
Cc1nc2ccccn2c1CN(C)C(=O)C1CCC(=O)N(CCc2cccc(F)c2)C1 (stereo not shown)	-75.6
Cc1ccc(S(=O)(=O)N(C)C)cc1NC(=O)COC(=O)C1CCCC1	3.16
Cc1ccc(/C=N/NC(=O)CSc2nnc(-c3ccc(Cl)cc3)n2-c2ccccc2)o1	-39.5
Cc1cc(NC(=O)CCN2CCN(Cc3ccccc3)CC2)ccc1Br.Cl	-28
Fc1ccc(CNc2ccc(N3CCN(Cc4ccccc4)CC3)cc2)cc1	-30.1
COc1ccccc1N1CCN(C(=O)c2ccc(Cn3c(=S)[nH]c4cc5c(cc4c3=O)OCO5)cc2)CC1	21.3
O=S(=O)(Nc1ncccn1)c1ccc(NC(=S)NCc2cccnc2)cc1	33.8
CC(C)CC(=O)Nc1nnc(SCC(=O)NCc2ccc3c(c2)OCO3)s1	17.7
CCN(CCO)C(=O)C12CCC(C)(C(=O)C1)C2(C)C (stereo not shown)	-9.66
COc1ccc(OC)c(C2=NOC(C(=O)Nc3cccnc3)C2)c1 (stereo not shown)	-9.42
O=C(Nc1ccc([N+](=O)[O-])cc1)C1COc2ccccc2O1 (stereo not shown)	0.793
CCCCCC1CC(CC(=O)Nc2ccc([N+](=O)[O-])cc2)C(=O)O1 (stereo not shown)	-50
Cc1ccc(CN2CCN(CC(=O)NC(C)CCc3ccccc3)C2=O)cc1 (stereo not shown)	-20.6
O=C(c1ccc(N2CCOCC2)c([N+](=O)[O-])c1)N1CCCC(C(F)(F)F)C1 (stereo not shown)	2.23
COc1cccc(OC)c1C(=O)NC(C)CCc1ccccc1 (stereo not shown)	-19.1
COc1ccc(/C(C)=N/Nc2ccc(F)cc2F)c(O)c1	6.58
CC(C)C[C@H]1CN=C(Nc2ccccc2)N1CCC1CCCC1	-51.5
Cc1cc(N2CCN(C)CC2)nc2ccc(NC(=O)CCC(=O)NCc3ccco3)cc12	7.05
COc1ccccc1Nc1nc(N)nc(CSC(=S)N2CCOCC2)n1	-9.92
N#C/C(=C\c1ccc(N2CCOCC2)o1)C(=O)NCCc1ccccc1	-57.9
Cc1oc(-c2ccccc2F)nc1CS(=O)(=O)CC(=O)NCc1ccccc1Cl	-17.9
O=C(COc1cc(Cl)ccc1Cl)Nc1ccc2[nH]c(=O)[nH]c2c1	12.8
CC1=C(C(=O)OCc2ccccc2)C(c2ccccc2[N+](=O)[O-])NC(=O)N1C (stereo not shown)	1.71
O=C(CSc1nnc(-c2ccccc2)n1-c1ccccc1)c1ccc[nH]1	16.4

Compound	hERG current change (%, negative = inhibition) at 10uM [%]
Cc1cc(=O)oc2cc(OCC(=O)N3CCN(C(C)c4ccccc4)CC3)c(Cl)cc12 (stereo not shown)	-35.1
COc1ccccc1CNc1ncnc2c1cnn2-c1ccccc1	-12.1
CCOC(=O)C1(CCOc2ccccc2)CCN(Cc2cccn2-c2ncccn2)CC1	-76.4
COc1ccccc1-c1cc(-c2ccc(O)cc2)nc(N)c1C#N	13.9
CCC(NC(=O)c1ccccc1NC(=O)c1ccccc1)C(=O)OC (stereo not shown)	11.3
CCCc1[nH]n(-c2ccc(F)cc2)c(=O)c1C=Nc1ccc(C)cc1	4.95
Cc1ccc(C(=O)N/C(=C\c2cccs2)C(=O)N2CCN(C)CC2)cc1C	-70.6
COc1ccc(C2c3ccc4ccccc4c3Oc3ncn(CCN(C)C)c(=N)c32)cc1 (stereo not shown)	-77.2
CN(C)c1ccc(NC(=O)CN2CCN(c3ccc(F)cc3)CC2)cc1	-4.56
COc1ccc(-c2[nH]ncc2CN2C[C@@H]3CCC[C@H]2C3)c(F)c1	8.16
COc1cccc(C(=O)C2CCCN(Cc3cccn3-c3ccccn3)C2)c1 (stereo not shown)	-76.5
O=c1[nH]c(=S)[nH]c2scc(-c3ccc(Br)cc3)c12	16.3
O=S(=O)(c1ccccc1)N1CCN(c2nc(-c3cccs3)nc3ccccc23)CC1	9.84
Cc1ccc(NC(=S)N(CCCN2CCCC2)Cc2cccn2Cc2ccc(Cl)cc2)cc1	-22.9
CCC(=O)N1COC[C@@H]1Cc1ccccc1	25.4
CC(Sc1nnc2ccccn12)C(=O)NCc1ccc2c(c1)OCO2 (stereo not shown)	4.95
CCOC(=O)c1cn2nc(Oc3cccc(C(F)(F)F)c3)ccc2n1	-6.27
COc1ccc(NC(=S)N(Cc2ccc(C)cc2)Cc2ccccn2)cc1	-50.5
COc1ccc(F)c(-c2nc(CN3CCN(C(=O)c4ccco4)CC3)c(C)o2)c1	-35.9
CC(=O)OCc1cc(-c2nc3ccccc3[nH]c2=O)nn1-c1ccc(Cl)cc1	18
O=C(COC(=O)c1ccc(O)cc1)Nc1ccc2[nH]c(=O)[nH]c2c1	2.48
COc1cc(/C=N/NC(=O)c2ccncc2)ccc1OCCN1CCCCC1	-3.37
CCOc1cccc(=O)c2c(C)n(C)c(C)c12	-4.1
CC(C)(C)NCCCOc1ccc(Cl)cc1C(C)(C)C.O=C(O)C(=O)O	1.96
Clc1ccc(OCC#CCN2CCCCCC2)cc1.O=C(O)C(=O)O	-34.7
COc1ccc(CCNC(=O)/C=C/c2ccco2)cc1OC	0.593
